{"source": "the supplement of paper PMC10849652", "note": "About 8,800 targets were measured; listed, in parts, are those with a hit and a random draw of the rest. About 0.5% of all pairs of compound and target were hits. Unmarked numbers belong to inactive results.", "data": [{"compound": "CN1CCN(CCOc2cc(OC3CCOCC3)c3c(Nc4c(Cl)ccc5c4OCO5)ncnc3c2)CC1 [saracatinib]", "assay": "log2 fold change, soluble protein after heating vs DMSO (PISA); higher = thermal stabilisation; K562 lysate, 10 uM; active = over 0.2 and 3.5 SD of the protein, either way, in both replicates (recomputed)", "how_it_was_run": "(§1)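 Dounce homogenisation of K562 pellets in PBS pH 7.4 with 1 mM MgCl2 produced a crude extract, used at 1 mg/mL protein. Exposure to 10 μM compound lasted 30 min, and aliquots were then heated for 3 min across 48°C-58°C, pooled and brought to 0.5% NP-40 at 4°C. The supernatant after 21,000xg for 90 min was quantified by TMTpro 16plex LC-MS/MS with channel sums equalised. Duplicate values are given as log-two fold change in thermal stability relative to solvent controls.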", "values": [{"target": "NSL1 (UniProt Q96IY1)", "sequence (Q96IY1 whole entry, looked up)": "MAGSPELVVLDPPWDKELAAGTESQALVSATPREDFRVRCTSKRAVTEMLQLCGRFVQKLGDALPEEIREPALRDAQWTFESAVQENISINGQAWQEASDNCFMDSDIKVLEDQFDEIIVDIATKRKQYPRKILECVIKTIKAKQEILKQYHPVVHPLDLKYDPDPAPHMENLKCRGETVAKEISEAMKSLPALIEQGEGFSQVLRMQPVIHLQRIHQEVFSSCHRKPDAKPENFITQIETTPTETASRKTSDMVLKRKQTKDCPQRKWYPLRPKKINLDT", "log2 fold change": 0.012}, {"target": "NOB1 (UniProt Q9ULX3)", "sequence (Q9ULX3 whole entry, looked up)": "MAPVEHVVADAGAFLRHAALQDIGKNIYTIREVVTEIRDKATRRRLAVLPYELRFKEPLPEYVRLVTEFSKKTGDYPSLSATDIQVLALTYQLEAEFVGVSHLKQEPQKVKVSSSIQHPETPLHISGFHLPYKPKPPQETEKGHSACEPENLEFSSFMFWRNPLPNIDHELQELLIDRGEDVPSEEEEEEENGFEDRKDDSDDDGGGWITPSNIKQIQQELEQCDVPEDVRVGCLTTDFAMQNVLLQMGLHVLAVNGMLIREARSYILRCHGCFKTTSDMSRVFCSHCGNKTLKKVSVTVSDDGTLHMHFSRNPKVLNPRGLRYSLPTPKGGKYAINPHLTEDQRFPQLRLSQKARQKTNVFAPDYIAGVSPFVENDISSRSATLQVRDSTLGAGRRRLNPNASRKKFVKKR", "log2 fold change": 0.018}, {"target": "OAT (UniProt P04181)", "log2 fold change": -0.004}, {"target": "NEK7 (UniProt Q8TDX7)", "sequence (Q8TDX7 whole entry, looked up)": "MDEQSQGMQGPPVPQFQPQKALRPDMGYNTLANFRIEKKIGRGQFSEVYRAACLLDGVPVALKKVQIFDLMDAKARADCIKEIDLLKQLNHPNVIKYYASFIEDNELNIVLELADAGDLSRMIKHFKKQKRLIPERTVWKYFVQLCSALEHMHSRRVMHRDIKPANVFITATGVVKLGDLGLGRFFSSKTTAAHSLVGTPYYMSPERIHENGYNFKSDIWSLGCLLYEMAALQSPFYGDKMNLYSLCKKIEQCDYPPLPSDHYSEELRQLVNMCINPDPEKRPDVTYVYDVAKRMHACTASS", "log2 fold change": 0.013}, {"target": "MTFP1 (UniProt Q9UDX5)", "sequence (Q9UDX5 whole entry, looked up)": "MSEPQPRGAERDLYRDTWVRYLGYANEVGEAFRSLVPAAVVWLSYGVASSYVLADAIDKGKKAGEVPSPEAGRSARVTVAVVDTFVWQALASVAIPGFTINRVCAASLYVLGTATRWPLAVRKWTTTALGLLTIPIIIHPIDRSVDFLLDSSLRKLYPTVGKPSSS", "log2 fold change": -0.042}, {"target": "NIPSNAP3A (UniProt Q9UFN0)", "sequence (Q9UFN0 whole entry, looked up)": "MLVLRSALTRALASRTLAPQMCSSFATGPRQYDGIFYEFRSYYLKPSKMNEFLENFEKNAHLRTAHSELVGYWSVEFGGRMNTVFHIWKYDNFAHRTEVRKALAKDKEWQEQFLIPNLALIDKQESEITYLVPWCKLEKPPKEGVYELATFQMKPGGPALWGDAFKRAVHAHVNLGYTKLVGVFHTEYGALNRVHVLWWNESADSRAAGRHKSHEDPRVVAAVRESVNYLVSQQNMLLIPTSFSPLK", "log2 fold change": -0.002}, {"target": "NAA35 (UniProt Q5VZE5)", "sequence (Q5VZE5 whole entry, looked up)": "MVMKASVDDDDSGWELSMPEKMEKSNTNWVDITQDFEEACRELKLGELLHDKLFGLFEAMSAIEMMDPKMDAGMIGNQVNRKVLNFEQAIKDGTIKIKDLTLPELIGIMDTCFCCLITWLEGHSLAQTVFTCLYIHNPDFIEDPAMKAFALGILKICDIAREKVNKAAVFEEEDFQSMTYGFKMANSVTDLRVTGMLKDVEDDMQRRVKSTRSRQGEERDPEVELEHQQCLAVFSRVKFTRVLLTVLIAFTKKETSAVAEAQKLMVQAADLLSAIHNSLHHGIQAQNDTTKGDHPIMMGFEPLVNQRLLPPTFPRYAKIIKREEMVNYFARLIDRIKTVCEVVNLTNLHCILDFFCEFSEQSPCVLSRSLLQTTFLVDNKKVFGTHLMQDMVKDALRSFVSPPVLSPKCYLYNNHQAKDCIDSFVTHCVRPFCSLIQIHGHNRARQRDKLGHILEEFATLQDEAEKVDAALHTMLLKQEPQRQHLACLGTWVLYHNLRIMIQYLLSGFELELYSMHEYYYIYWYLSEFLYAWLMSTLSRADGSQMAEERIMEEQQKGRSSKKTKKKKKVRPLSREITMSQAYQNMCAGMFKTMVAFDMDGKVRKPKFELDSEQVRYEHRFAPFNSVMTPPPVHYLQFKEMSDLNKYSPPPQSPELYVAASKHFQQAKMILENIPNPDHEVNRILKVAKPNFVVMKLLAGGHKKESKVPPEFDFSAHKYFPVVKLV", "log2 fold change": 0.026}, {"target": "NCAPD2 (UniProt Q15021)", "sequence (Q15021 whole entry, looked up)": "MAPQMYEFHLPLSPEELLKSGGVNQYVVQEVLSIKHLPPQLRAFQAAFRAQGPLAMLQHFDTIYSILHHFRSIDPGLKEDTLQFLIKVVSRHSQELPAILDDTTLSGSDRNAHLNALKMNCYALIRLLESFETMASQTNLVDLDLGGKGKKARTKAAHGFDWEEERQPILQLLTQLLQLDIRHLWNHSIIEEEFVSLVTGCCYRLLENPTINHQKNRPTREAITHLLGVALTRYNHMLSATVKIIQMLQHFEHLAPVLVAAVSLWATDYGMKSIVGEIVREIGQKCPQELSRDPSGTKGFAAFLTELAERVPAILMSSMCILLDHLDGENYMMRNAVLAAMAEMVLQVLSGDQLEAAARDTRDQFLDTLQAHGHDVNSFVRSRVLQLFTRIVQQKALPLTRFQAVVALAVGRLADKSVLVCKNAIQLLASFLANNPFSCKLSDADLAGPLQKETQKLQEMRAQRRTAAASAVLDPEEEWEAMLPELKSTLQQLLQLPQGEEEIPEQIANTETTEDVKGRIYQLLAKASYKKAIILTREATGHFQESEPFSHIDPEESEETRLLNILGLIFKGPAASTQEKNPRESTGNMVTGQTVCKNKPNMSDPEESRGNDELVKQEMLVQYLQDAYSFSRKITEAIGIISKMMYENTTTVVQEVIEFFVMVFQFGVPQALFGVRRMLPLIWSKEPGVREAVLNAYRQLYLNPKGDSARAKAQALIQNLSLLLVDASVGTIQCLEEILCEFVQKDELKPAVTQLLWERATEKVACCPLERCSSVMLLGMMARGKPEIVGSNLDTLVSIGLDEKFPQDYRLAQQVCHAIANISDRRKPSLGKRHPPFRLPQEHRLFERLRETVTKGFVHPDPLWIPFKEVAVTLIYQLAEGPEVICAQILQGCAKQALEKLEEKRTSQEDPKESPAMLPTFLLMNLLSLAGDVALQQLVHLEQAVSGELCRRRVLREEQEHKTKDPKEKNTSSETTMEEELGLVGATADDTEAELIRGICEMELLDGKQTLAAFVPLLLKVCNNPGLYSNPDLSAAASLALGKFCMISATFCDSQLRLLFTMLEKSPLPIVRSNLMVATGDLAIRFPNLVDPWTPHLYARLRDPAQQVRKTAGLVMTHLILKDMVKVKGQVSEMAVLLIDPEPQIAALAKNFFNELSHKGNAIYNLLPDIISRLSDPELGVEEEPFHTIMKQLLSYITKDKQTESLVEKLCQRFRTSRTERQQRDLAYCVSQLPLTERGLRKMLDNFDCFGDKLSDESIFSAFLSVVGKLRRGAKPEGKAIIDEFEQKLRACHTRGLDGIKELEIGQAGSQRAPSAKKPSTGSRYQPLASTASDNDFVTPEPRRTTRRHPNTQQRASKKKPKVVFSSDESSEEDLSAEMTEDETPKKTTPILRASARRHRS", "log2 fold change": 0.006}, {"target": "NUP133 (UniProt Q8WUM0)", "sequence (Q8WUM0 whole entry, looked up)": "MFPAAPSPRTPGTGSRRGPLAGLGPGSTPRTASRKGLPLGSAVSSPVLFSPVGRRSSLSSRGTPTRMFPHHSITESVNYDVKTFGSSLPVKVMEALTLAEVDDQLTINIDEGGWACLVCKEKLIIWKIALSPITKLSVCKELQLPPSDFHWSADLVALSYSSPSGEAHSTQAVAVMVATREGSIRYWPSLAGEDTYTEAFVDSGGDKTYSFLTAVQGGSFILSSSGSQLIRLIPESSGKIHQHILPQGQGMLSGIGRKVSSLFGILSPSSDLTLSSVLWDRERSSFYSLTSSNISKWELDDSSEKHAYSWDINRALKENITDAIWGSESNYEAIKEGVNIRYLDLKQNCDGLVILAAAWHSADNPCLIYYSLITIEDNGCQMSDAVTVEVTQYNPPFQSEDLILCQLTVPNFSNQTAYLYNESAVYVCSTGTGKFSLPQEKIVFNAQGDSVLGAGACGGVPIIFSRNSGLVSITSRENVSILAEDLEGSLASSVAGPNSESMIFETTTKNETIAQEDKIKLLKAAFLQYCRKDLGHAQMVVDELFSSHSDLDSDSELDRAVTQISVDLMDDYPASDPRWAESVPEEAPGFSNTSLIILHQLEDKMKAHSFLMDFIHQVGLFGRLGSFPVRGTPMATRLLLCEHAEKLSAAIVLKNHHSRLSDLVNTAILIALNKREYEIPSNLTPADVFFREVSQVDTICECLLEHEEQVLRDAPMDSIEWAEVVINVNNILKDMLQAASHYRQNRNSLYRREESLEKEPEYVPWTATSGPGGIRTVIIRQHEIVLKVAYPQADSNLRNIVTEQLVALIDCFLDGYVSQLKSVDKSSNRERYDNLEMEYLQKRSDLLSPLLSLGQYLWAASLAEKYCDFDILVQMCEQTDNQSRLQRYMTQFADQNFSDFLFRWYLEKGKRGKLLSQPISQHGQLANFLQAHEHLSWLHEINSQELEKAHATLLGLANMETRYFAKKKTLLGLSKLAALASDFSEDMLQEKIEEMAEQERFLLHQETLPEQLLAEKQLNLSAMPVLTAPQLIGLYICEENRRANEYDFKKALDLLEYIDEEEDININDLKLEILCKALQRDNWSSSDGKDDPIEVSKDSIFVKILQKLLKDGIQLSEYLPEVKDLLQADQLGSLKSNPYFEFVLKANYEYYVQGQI", "log2 fold change": 0.014}, {"target": "MSI2 (UniProt Q96DH6)", "sequence (Q96DH6 whole entry, looked up)": "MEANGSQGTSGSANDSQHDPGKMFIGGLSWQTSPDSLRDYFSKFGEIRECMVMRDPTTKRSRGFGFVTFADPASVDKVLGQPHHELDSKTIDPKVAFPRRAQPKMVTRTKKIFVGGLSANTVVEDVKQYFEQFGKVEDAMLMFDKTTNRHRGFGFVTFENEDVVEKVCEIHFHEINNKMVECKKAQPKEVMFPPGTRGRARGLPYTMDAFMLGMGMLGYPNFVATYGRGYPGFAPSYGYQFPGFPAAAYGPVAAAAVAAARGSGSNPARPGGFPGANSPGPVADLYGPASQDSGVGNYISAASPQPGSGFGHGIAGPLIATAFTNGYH", "log2 fold change": -0.015}, {"target": "OGFR (UniProt Q9NZT2)", "log2 fold change": 0.022}, {"target": "MTA1 (UniProt Q13330)", "log2 fold change": 0.018}]}, {"compound": "CN1CCN(c2nc(C3=C(c4c[nH]c5ccccc45)C(=O)NC3=O)c3ccccc3n2)CC1 [sotrastaurin]", "assay": "log2 fold change, soluble protein after heating vs DMSO (PISA); higher = thermal stabilisation; K562 lysate, 10 uM; active = over 0.2 and 3.5 SD of the protein, either way, in both replicates (recomputed)", "how_it_was_run": "as §1", "values": [{"target": "NFAT5 isoform 5 (UniProt O94916)", "log2 fold change": 0.044}, {"target": "NQO1 (UniProt P15559)", "log2 fold change": 0.034}, {"target": "OARD1 (UniProt Q9Y530)", "log2 fold change": 0.002}, {"target": "NARS2 (UniProt Q96I59)", "log2 fold change": -0.024}, {"target": "OPA1 isoform 2 (UniProt O60313)", "log2 fold change": 0.014}, {"target": "NFKBIB (UniProt Q15653)", "log2 fold change": -0.002}, {"target": "NCAPH (UniProt Q15003)", "log2 fold change": 0.015}, {"target": "OCRL (UniProt Q01968)", "log2 fold change": 0.019}, {"target": "NNT (UniProt Q13423)", "log2 fold change": -0.024}, {"target": "NR3C1 isoform 3 (UniProt P04150)", "log2 fold change": -0.016}, {"target": "NGLY1 (UniProt Q96IV0)", "log2 fold change": 0.024}, {"target": "NUMBL (UniProt Q9Y6R0)", "log2 fold change": -0.278}, {"target": "PAFAH1B3 (UniProt Q15102)", "log2 fold change": -0.009}, {"target": "OLA1 (UniProt Q9NTK5)", "log2 fold change": 0.026}, {"target": "NUMB (UniProt P49757)", "log2 fold change": -0.134}, {"target": "OSBPL3 isoform 2 (UniProt Q9H4L5)", "log2 fold change": 0.018}, {"target": "NFATC2 (UniProt Q13469)", "log2 fold change": -0.016}, {"target": "PARP14 (UniProt Q460N5)", "log2 fold change": -0.058}, {"target": "MTHFD1L (UniProt B7ZM99)", "log2 fold change": 0.036}, {"target": "NBEAL2 (UniProt Q6ZNJ1)", "log2 fold change": 0}, {"target": "NDUFA4 (UniProt O00483)", "log2 fold change": -0.063}, {"target": "NSL1 (UniProt Q96IY1)", "log2 fold change": 0.005}, {"target": "NOB1 (UniProt Q9ULX3)", "log2 fold change": -0.009}, {"target": "OAT (UniProt P04181)", "log2 fold change": -0.024}, {"target": "NEK7 (UniProt Q8TDX7)", "log2 fold change": 0.04}, {"target": "MTFP1 (UniProt Q9UDX5)", "log2 fold change": 0.004}, {"target": "NIPSNAP3A (UniProt Q9UFN0)", "log2 fold change": 0.021}, {"target": "NAA35 (UniProt Q5VZE5)", "log2 fold change": 0.006}, {"target": "NCAPD2 (UniProt Q15021)", "log2 fold change": 0.021}, {"target": "NUP133 (UniProt Q8WUM0)", "log2 fold change": 0.038}, {"target": "MSI2 (UniProt Q96DH6)", "log2 fold change": -0.002}, {"target": "OGFR (UniProt Q9NZT2)", "log2 fold change": 0.053}, {"target": "MTA1 (UniProt Q13330)", "log2 fold change": 0.036}]}]}
